Each structure is given as a SMILES string. Values joined by “and” are separate entries in the source; they are usually repeats but may differ in a detail not shown here. Equal values may be shown once. Inconclusive results are not listed. The source holds several records for some structures; these can differ, active in one and inactive in another. Active and inactive are the calls of the source. The call rests on the fitted dose curve; in most records, active means well fitted inhibition curve with a large enough effect; inconclusive means small, poorly fitted or top-dose-only effect; inactive means no such curve, though single readings can be large or run the other way.
Potency means the concentration at half of the fitted maximal effect.

The nature of this assay: Primary qHTS for inhibitors of nuclear receptor binding SET domain protein 2 (NSD2) in an RCH-ACV wild type WT cells (2C) (AID 1645877). Further: nearly all actives have a fitted effect of over 70% in size. To be noted: RCH-ACV (leukaemia line) NSD2 WT (2C) viability, CellTiter-Glo, 72 h; series mostly up to 44.9 µM.
Consider `CC(=O)[O][Hg][c]1ccccc1`, for which the Potency was 531 nM (active). In the case of `CC(C)[C@]12O[C@H]1[C@@H]1O[C@]13[C@]1(O[C@H]1C[C@H]1C4=C(CC[C@@]13C)C(=O)OC4)[C@@H]2O`, the Potency was 12.9 nM (active) and 18.6 nM (active). Turning to `CC1=C(O)C(=O)C=C2C1=CC=C1[C@@]2(C)CC[C@@]2(C)[C@@H]3C[C@](C)(C(=O)O)CC[C@]3(C)CC[C@]12C`, the Potency is 1660 nM (active). On to `COc1ccc(N(C(=O)Oc2c(C)cccc2C)c2ccnc(Nc3ccc(N4CCN(C)CC4)cc3)n2)c(OC)c1`, for which the Potency is 5250 nM (active). Then `O=c1[nH]c2ccc(Cl)cc2c(N[C@@H]2CN3CCC2CC3)c1-c1nc2ccccc2[nH]1`, with 51.5 nM (active) and 83.3 nM (active); and `CCNC(=O)CC1N=C(c2ccc(Cl)cc2)c2cc(OC)ccc2-n2c(C)nnc21` (stereo not given), with 5.9 µM (active) and inactive and 409 nM (active); and `COc1ccc2c(c[n+](C)c3c4cc5c(cc4ccc23)OCO5)c1OC`, with “inactive”.

`CC(=O)Nc1ccc(OC[C@](C)(O)C(=O)Nc2ccc([N+](=O)[O-])c(C(F)(F)F)c2)cc1`: the Potency result is “inactive”. Regarding `CC[C@@]1(O)C(=O)OCc2c1cc1n(c2=O)Cc2cc3ccccc3nc2-1`, the Potency is 13.2 nM (active). Under `COC(=O)[C@@H](N)CCCN=C(N)N[N+](=O)[O-]` stands “inactive”; under `C/C=C(/C)C(=O)O[C@H]1C(C)=C2[C@H]([C@@H]1OC(=O)CCCCCCC)[C@@](C)(OC(C)=O)C[C@H](OC(=O)CCC)[C@@]1(O)[C@H]2OC(=O)[C@@]1(C)O`, 6.5 nM (active) and 16.6 nM (active).

On to `CC[C@@H](C(N)=O)N1CCCC1=O`, for which the Potency result was “inactive”. Regarding `CC1(N2CCC(n3c([C@@H]4CCCNC4)nc4ccccc43)CC2)CCCCCCC1`, the Potency is 7.28 µM (active) and 13.2 µM (active). With `CCCCCCCCCCCCCCCC[N+](C)(C)C`, the Potency was 596 nM (active).

Turning to `Cc1[nH]nc2ccc(-c3cncc(OC[C@@H](N)Cc4c[nH]c5ccccc45)c3)cc12`, the Potency was 81.7 nM (active) and 132 nM (active).

For the origin of these results see PubChem BioAssay (NCATS).
